Most compounds without a hit are left out; they make up all but 4.6% or so of the library.
D1 agonist = Allosteric Agonists of the Human D1 Dopamine Receptor: qHTS | D(1A) dopamine receptor (Homo sapiens), P21728 | HEK293 T-REx D1 cells, calcium flux, agonist mode | activation, % at 2 µM | hit rate 1% among 360,000 | AID 504660, 2011
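Tetracycline-induced HEK293 TREx D1 cells, force-coupled to calcium signalling, were dye-loaded with a no-wash calcium kit. Compound was pin-added after a 10 s baseline. Fluorescence was read kinetically at 1 cycle/s for 180 s, with calcium rises flagged as agonism.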
D1 potentiator = Potentiators of Human D1 Dopamine Receptor: qHTS; HEK293 TREx D1 cells, calcium flux, dopamine EC20 potentiation; potentiation, % at 10 µM; hit rate 0.036% among 360,000; in the data active means potentiation above about 30%
D1 antagonist = Antagonist of Human D 1 Dopamine Receptor: qHTS; HEK293 TREx D1 cells, calcium flux, dopamine EC80; hits give low values; activity change, negative = inhibition, % at 10 µM; hit rate 3.2% among 360,000; in the data active means activity change below about -30%
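HEK293 T-REx cells expressing inducible, force-coupled D1 receptor; no-wash Ca dye, 30–90 min RT. Cmpd → 180 s read at 1 Hz → EC80 DA → 180 s read.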
TRHR enhancer = qHTS for Small Molecule Agonists and Allosteric Enhancers of Human TRH Receptor: Primary Screen for Enhancers | Thyrotropin-releasing hormone receptor (Homo sapiens), P34981 | enhancement, % at 2 µM | hit rate 0.66% among 360,000 | AID 493056, 2011 | TRHR cells, fluo-8 calcium fluorescence, EC20 TRH enhancement; in the data active means enhancement above about 30%
Target sequence (P34981 whole entry, looked up): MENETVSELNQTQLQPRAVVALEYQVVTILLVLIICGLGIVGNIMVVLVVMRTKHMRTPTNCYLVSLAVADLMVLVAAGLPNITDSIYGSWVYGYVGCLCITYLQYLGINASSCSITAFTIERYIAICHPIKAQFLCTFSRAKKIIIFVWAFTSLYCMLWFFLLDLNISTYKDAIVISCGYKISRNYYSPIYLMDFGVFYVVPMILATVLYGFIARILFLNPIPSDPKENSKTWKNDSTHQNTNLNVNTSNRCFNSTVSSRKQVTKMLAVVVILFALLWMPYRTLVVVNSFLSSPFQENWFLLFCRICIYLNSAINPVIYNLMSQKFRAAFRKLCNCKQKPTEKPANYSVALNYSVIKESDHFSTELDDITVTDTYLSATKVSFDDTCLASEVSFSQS
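Enhancer read-out: after compound pinning and an initial kinetic agonist-mode read, an EC20 of TRH (10 nM final) was injected and fluo-8 calcium signal (Ex 480/Em 530) followed at 1 s/cycle for 100 cycles in TRHR-expressing cells.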
TRHR ag = qHTS for Small Molecule Agonists and Allosteric Enhancers of Human TRH Receptor: Primary Screen for Agonists; hit rate 0.18% among 360,000; activation, % at 2 µM; TRHR cells, calcium flux fluo-8, FDSS agonist mode; AID 493084, 2011
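In this calcium-flux screen, cells bearing human TRHR are dye-loaded with fluo-8, baselined for 10 cycles, then exposed to library compounds; positive kinetic calcium responses during the agonist phase mark hits, with TRH as control.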
A number is an active result; i = inactive; nt = not tested or not shown; ! = repeats disagree. Unless noted, no stated cut-off is given here; in the data, active means activation above about 30%; inactive means the rest.

SMILES	D1 agonist	D1 potentiator	D1 antagonist	TRHR enhancer	TRHR ag
CCOc1ccc(S(=O)(=O)NCc2ccc3c(c2)OCO3)cc1C(=O)O	i	i	i	i	i
Cc1ccc(CSc2nc3ccncc3n2Cc2nc(-c3ccccc3C)oc2C)cc1	i	i	i	i	i
Cc1cccc(-c2cc(=O)c(C(=O)O)cn2-c2ccc(F)cc2F)c1	i	i	-40	i	i
O=C1C(Cl)=C(Nc2ccccc2)C(=O)c2ccccc21	i	i	-58	i	i
CCc1ccccc1NC(=O)Cn1c2ncccc2c(=O)n1-c1ccccc1	i	i	-45	i	i
Cc1ccc(S(=O)(=O)NCC(=O)N(CC(=O)NCc2ccco2)Cc2ccccc2)cc1	i	i	i	i	i
COc1ccc(S(=O)(=O)NC2CC(=O)N(c3ccccc3)C2)cc1C (configuration not stated)	i	i	-53.6	i	i
Cc1ccc(-c2cn3cccnc3n2)cc1	i	i	i	i	i
COCCCNC(=O)c1ccc(Cn2c(=O)c3ccccc3n(CC(=O)Nc3c(C)cccc3C)c2=O)cc1	i	i	i	i	i
Cc1cc(C)n(C2CC(=O)N(c3cc(Cl)cc(Cl)c3)C2=O)n1 (configuration not stated)	i	i	i	i	i
CCOc1ccccc1Cn1c(=O)sc2ccccc21	i	i	i	i	i
COc1ccccc1C(CCNS(=O)(=O)c1ccc(C)cc1)c1ccco1 (configuration not stated)	42.3	i	i	i	i
O=C(C1CCC1)N1CCc2cc(S(=O)(=O)NCCN3CCN(c4ccccc4F)CC3)ccc21	i	i	-39	i	i
COc1ccc(NC(=O)c2cccs2)cc1	i	i	i	i	i
COc1ccc(C2(CNC(=O)C(=O)Nc3ccccc3C)CCCC2)cc1OC	i	i	i	i	i
COc1cc(CNc2ccc3[nH]c(=O)[nH]c3c2)ccc1OCc1ccccc1F	i	i	i	i	i
COC(=O)c1ccc(CN2C(=O)NC(CC(C)C)C2=O)cc1 (configuration not stated)	i	i	-32.4	i	i
COc1ccc(N2CCN(C(=O)c3sc4nc5n(c(=O)c4c3C)CCC5)CC2)cc1	i	i	i	i	i
COc1ccc(Cl)cc1NC(=O)CN(C)C(=O)c1cc2c(s1)CCCC2	i	i	-38	i	i
O=C(Cn1c(=O)n(Cc2ccc(C(=O)NCc3ccc4c(c3)OCO4)cc2)c(=O)c2ccccc21)Nc1ccc(F)cc1F	i	i	i	i	i
CCOc1cc(C(=O)Nc2cccc3cccnc23)cc(OCC)c1OCC	i	i	i	i	i
O=C(/C=C/c1cccc(F)c1)NC1CCN(Cc2ccccc2)CC1	i	nt	-45	i	i
O=C(NCCC1=CCCCC1)c1ccc2c(=O)n3nc(Nc4ccccc4)sc3nc2c1	i	i	i	i	i
Cc1noc(C)c1S(=O)(=O)NCCc1csc2nc(-c3ccc(Cl)cc3)nn12	i	i	nt	i	i
CCn1ccc2cc(S(=O)(=O)N3CCCN(C(=O)Nc4ccc(C)c(F)c4)CC3)ccc21	i	i	-31	i	i
SMILES	D1 agonist	D1 potentiator	D1 antagonist	TRHR enhancer	TRHR ag
Cc1ccccc1CCNC(=O)Cn1ccc2cc(S(=O)(=O)N3CCCC3)ccc21	i	i	i	30	i
CCN(CC)c1ccc(NC(=O)c2cnc3c(-c4ccccc4)c(C)nn3c2C)c(C)c1	i	i	i	i	i
CCCN1C(=O)S/C(=C\c2ccc(N3CCOCC3)o2)C1=O	34.1	i	i	i	i
CCCCOc1ccc(Cn2c(=O)oc3ccccc32)cc1	i	i	-39!	i	i
COc1ccc(OCCOc2ccc(S(=O)(=O)N3CCCC3)cc2[N+](=O)[O-])cc1	i	i	i	i	i
FC(F)(F)c1cccnc1Oc1ccc(C2=NCCS2)cc1	37.2	i	i	i	i
O=S(=O)(c1ccccc1)N1CCSC1c1ccco1 (configuration not stated)	i	i	-44.2	33.8	i
CC(C)(C)C1CCC2(CC1)NC(CO)(CO)CO2 (configuration not stated)	i	i	-34	i	i
COCCNC(=O)C(=O)Nc1ccc2nc3n(c(=O)c2c1)CCCCC3	i	i	-52	i	i
COc1ccc(Cn2c(=S)[nH]c3cc(C(=O)NCc4cccnc4)ccc3c2=O)cc1	i	i	i	i	i
Cc1c(NC(=O)/C=C/c2ccc(S(=O)(=O)N3CCOCC3)cc2)c(=O)n(-c2ccccc2)n1C	i	i	i	33.7	i
O=C(Nc1ccc(Br)cc1)c1cccc(N2C(=O)C3CCCCC3C2=O)c1 (configuration not stated)	i	i	i	i	i
Cc1ccc(NC(=O)Nc2ccno2)cc1	i	i	-36.8	i	i
CCN1CCC(N(Cc2ccc3c(c2)OCO3)C(=O)Nc2cc(Cl)ccc2C(=O)OC)CC1	49	i	i	i	i
CCCSc1nc2c(c(=O)[nH]1)C(c1ccc(F)cc1F)CC(=O)N2 (configuration not stated)	37	i	i	i	i
Cn1c2cc(C=O)sc2c2cnn(Cc3ccccc3F)c(=O)c21	i	i	i	i	i
O=C(CSc1nccn1-c1cccc(Cl)c1)Nc1cccc2ccccc12	i	i	i	i	i
C=CCn1cc([N+](=O)[O-])nc1C	i	i	-31	i	i
CCc1ccc(NC(=S)NC2CCN(Cc3ccccc3)CC2)cc1	34.1	i	-81.4	i	i
Cc1cn2c(=O)cc(COC(=O)c3cccc(NC(=O)COc4ccccc4Cl)c3)nc2s1	i	i	i	i	i
Cc1cccc(Oc2ccccc2NC(=O)CSCC(=O)Nc2cc(C)on2)c1	i	i	-44	i	i
CCOc1ccc(CNC(=O)Cn2nc(C)c3c(C)n(-c4ccc(C)cc4)nc3c2=O)cc1	i	i	-50!	i	i
CCC(=O)N1c2ccccc2CC1C(=O)NCCN1CCN(c2ccccc2F)CC1 (configuration not stated)	i	i	i	i	i
COc1ccccc1CNC(=O)Cn1ncc2c(C)n(Cc3ccccc3Cl)c(C)c2c1=O	i	i	i	i	i
